# Experimental data reported in PubChem BioAssay (NCATS).
# Results filed as inconclusive are left out. Entries that show only a call come without a potency. Calls of active or inactive are those of the source. The call rests on the fitted dose curve; in most records, active means well fitted inhibition curve with a large enough effect; inconclusive means small, poorly fitted or top-dose-only effect; inactive means flat fitted curve, though single readings scatter. Peptide text beside a SMILES is read from it.
# Legend:
# Test in all cases: qHTS profiling for inhibitors of Plasmodium falciparum proliferation (AID 504749); further: nearly all actives have a fitted effect of over 60% in size
# Details in all cases: P. falciparum in erythrocytes, SYBR Green DNA, 72 h; series mostly up to 28.7 µM
# CP266 = tested on: CP266
# How it was run: (§1)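 Readout was DNA-dye fluorescence from lysed cultures, ex 485/em 535 nm. Parasitized red cells had grown 72 h with compound; data scaled between 0.29 uM artemisinin and DMSO wells and corrected using vehicle-only plates.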
# CP268 = tested on: CP268
# How it was run: as §1
# CP269 = tested on: CP269
# How it was run: as §1
# CP286 = tested on: CP286
# How it was run: as §1
# CP291 = tested on: CP291
# How it was run: as §1
# CP297 = tested on: CP297
# How it was run: as §1
# CP305 = tested on: CP305
# How it was run: as §1
# CP315 = tested on: CP315
# How it was run: as §1
# CP325 = tested on: CP325
# How it was run: as §1
# CP329 = tested on: CP329
# How it was run: as §1
# Potency means the concentration at half of the fitted maximal effect.
SMILES,Potency (CP266),Potency (CP268),Potency (CP269),Potency (CP286),Potency (CP291),Potency (CP297),Potency (CP305),Potency (CP315),Potency (CP325),Potency (CP329)
Cc1ccc(C)c(OCCCC(C)(C)C(=O)O)c1,inactive,inactive,inactive,inactive,inactive,inactive,inactive,inactive,inactive,inactive
O=C(O)c1cc(=O)c2c(OCC(O)COc3cccc4oc(C(=O)O)cc(=O)c34)cccc2o1,inactive,inactive,inactive,inactive,inactive,inactive,inactive,inactive,inactive,inactive
O=c1oc2cc(O)ccc2s1,inactive,inactive,inactive,inactive,inactive,inactive,inactive,inactive,inactive,inactive
CC(C)(S)[C@@H](N)C(=O)O,inactive,inactive,inactive,inactive,inactive,inactive,inactive,inactive,inactive,inactive
CCC1=C(C)CN(C(=O)NCCc2ccc(S(=O)(=O)NC(=O)NC3CCC(C)CC3)cc2)C1=O (stereo not given),inactive,inactive,inactive,inactive,inactive,inactive,inactive,inactive,inactive,inactive
CC(S)C(=O)NCC(=O)O (stereo not given),inactive,inactive,inactive,inactive,inactive,inactive,inactive,inactive,inactive,inactive
CCOc1cc(CC(=O)N[C@@H](CC(C)C)c2ccccc2N2CCCCC2)ccc1C(=O)O,inactive,inactive,inactive,inactive,inactive,inactive,inactive,inactive,inactive,inactive
CCN(CC)CCOc1ccc(Cc2ccccc2)cc1,inactive,inactive,inactive,inactive,inactive,inactive,inactive,inactive,inactive,inactive
CCCOc1ccc2nc(NC(=O)OC)[nH]c2c1,inactive,inactive,inactive,inactive,inactive,inactive,inactive,inactive,inactive,inactive
CC1(C)NC(=O)N(c2ccc([N+](=O)[O-])c(C(F)(F)F)c2)C1=O,inactive,inactive,inactive,inactive,inactive,inactive,inactive,inactive,inactive,inactive
CS(=O)(=O)OCCCCOS(C)(=O)=O,inactive,inactive,inactive,inactive,inactive,inactive,inactive,inactive,inactive,inactive
O=C(O)CCNC(=O)c1ccc(N=Nc2ccc(O)c(C(=O)O)c2)cc1,inactive,inactive,inactive,inactive,inactive,inactive,inactive,inactive,inactive,inactive
COc1cc2c(cc1OC)C1CC(=O)C(CC(C)C)CN1CC2 (stereo not given),inactive,inactive,inactive,inactive,inactive,inactive,inactive,inactive,inactive,inactive
CNC[C@H](O)c1ccc(O)c(O)c1,inactive,inactive,inactive,inactive,inactive,inactive,inactive,inactive,inactive,inactive
O=C(O)c1cccnc1Nc1cccc(C(F)(F)F)c1,inactive,inactive,inactive,inactive,inactive,inactive,inactive,inactive,inactive,inactive
C[C@]12CCC(=O)C=C1CC[C@@H]1[C@H]2[C@@H](O)C[C@@]2(C)[C@H]1CC[C@]2(O)C(=O)CO,inactive,inactive,inactive,inactive,inactive,inactive,inactive,inactive,inactive,inactive
CCCc1cc(=O)[nH]c(=S)[nH]1,inactive,inactive,inactive,inactive,inactive,inactive,inactive,inactive,inactive,inactive
CN(C)C(=O)COC(=O)Cc1ccc(OC(=O)c2ccc(N=C(N)N)cc2)cc1,inactive,inactive,inactive,inactive,inactive,inactive,inactive,inactive,inactive,inactive
CN(C)CCc1c[nH]c2ccc(Cn3cncn3)cc12,inactive,inactive,inactive,inactive,inactive,inactive,inactive,inactive,inactive,inactive
O=C(NC(Cc1cc(=O)[nH]c2ccccc12)C(=O)O)c1ccc(Cl)cc1 (stereo not given),inactive,inactive,inactive,inactive,inactive,inactive,inactive,inactive,inactive,inactive
N[C@@H](Cc1cc(I)c(Oc2cc(I)c(O)c(I)c2)c(I)c1)C(=O)O,inactive,inactive,inactive,inactive,inactive,inactive,inactive,inactive,inactive,inactive
O=C(O)c1cn(-c2ccc(F)cc2)c2cc(N3CCNCC3)c(F)cc2c1=O,inactive,,,,,,,,,
CCCCc1ccc2nc(NC(=O)OC)[nH]c2c1,inactive,inactive,inactive,inactive,inactive,inactive,inactive,inactive,inactive,inactive
N=C(N=C(N)N)N1CCOCC1,inactive,inactive,inactive,inactive,inactive,inactive,inactive,inactive,inactive,
O=C(O)c1cccc(-c2noc(-c3ccccc3F)n2)c1,inactive,inactive,inactive,inactive,inactive,inactive,inactive,inactive,inactive,inactive
CN1C(C(=O)Nc2ccccn2)=C(O)c2sccc2S1(=O)=O,inactive,inactive,inactive,inactive,inactive,inactive,inactive,inactive,inactive,inactive
COc1cc(OC)c(C(=O)CCCN2CCCC2)c(OC)c1,inactive,inactive,inactive,inactive,inactive,inactive,inactive,inactive,inactive,inactive
COC(=O)C1=C(C)NC(C)=C(C(=O)OCCCN2CCC(c3ccccc3)(c3ccccc3)CC2)C1c1cccc([N+](=O)[O-])c1 (stereo not given),9530 nM (active),9530 nM (active),4780 nM (active),2820 nM (active),6750 nM (active),4780 nM (active),7570 nM (active),9530 nM (active),6010 nM (active),8490 nM (active)

SMILES,Potency (CP266),Potency (CP268),Potency (CP269),Potency (CP286),Potency (CP291),Potency (CP297),Potency (CP305),Potency (CP315),Potency (CP325),Potency (CP329)
CCC(C)(Oc1ccc(C2(c3ccc(OC(C)(CC)C(=O)O)cc3)CCCCC2)cc1)C(=O)O (stereo not given),inactive,inactive,inactive,inactive,inactive,inactive,inactive,inactive,inactive,inactive
CC1=C(C)C(=O)C(C(CCCCCC(=O)O)c2ccccc2)=C(C)C1=O (stereo not given),inactive,inactive,inactive,inactive,inactive,,inactive,,inactive,inactive
Cc1cc2c(s1)Nc1ccccc1N=C2N1CCN(C)CC1,inactive,inactive,inactive,inactive,inactive,inactive,inactive,inactive,inactive,inactive
O=C1c2ccccc2-c2n[nH]c3cccc1c23,inactive,inactive,inactive,inactive,inactive,inactive,inactive,inactive,inactive,inactive
COC1=C(OC)C(=O)C(CCCCCCCCCCO)=C(C)C1=O,inactive,inactive,inactive,inactive,inactive,inactive,inactive,inactive,inactive,inactive
CC1(C)CCC(C)(C)c2cc(NC(=O)c3ccc(C(=O)O)cc3)ccc21,inactive,inactive,inactive,inactive,inactive,inactive,inactive,inactive,inactive,inactive
Oc1ccc(OCc2ccccc2)cc1,inactive,inactive,inactive,inactive,inactive,inactive,,inactive,inactive,inactive
CN(C)c1ccc2nc3ccc(=[N+](C)C)cc-3sc2c1,75.7 nM (active),37.9 nM (active),84.9 nM (active),12.6 nM (active),53.6 nM (active),67.5 nM (active),21.3 nM (active),151 nM (active),47.8 nM (active),60.1 nM (active)
Cc1c(OCC(F)(F)F)ccnc1CS(=O)c1nc2ccccc2[nH]1 (stereo not given),inactive,inactive,inactive,inactive,inactive,inactive,inactive,inactive,inactive,inactive
c1ccc2[nH]c(-c3cscn3)nc2c1,inactive,inactive,inactive,inactive,inactive,,inactive,inactive,inactive,inactive
CCc1nc(N)nc(N)c1-c1ccc(Cl)cc1,inactive,inactive,inactive,inactive,inactive,,inactive,inactive,inactive,
O=C(CS(=O)Cc1ccco1)NCC=CCOc1cc(CN2CCCCC2)ccn1 (stereo not given),inactive,inactive,inactive,inactive,inactive,,inactive,inactive,inactive,inactive
CCOC(=O)c1c(C)n(C)c2ccc(O)cc12,inactive,inactive,inactive,inactive,inactive,inactive,inactive,inactive,inactive,inactive
O=P(O)(O)C(O)(Cn1ccnc1)P(=O)(O)O,inactive,inactive,inactive,inactive,inactive,inactive,inactive,inactive,inactive,inactive
Nc1cc(C(Cl)=C(Cl)Cl)c(S(N)(=O)=O)cc1S(N)(=O)=O,inactive,inactive,inactive,inactive,inactive,inactive,inactive,inactive,inactive,inactive
C=CCc1cc(OC)c(O)c(C(=O)NCCO)c1,inactive,inactive,inactive,inactive,,inactive,inactive,inactive,inactive,inactive
C[C@H](Cn1cnc2c(N)ncnc21)OCP(=O)(O)O,inactive,inactive,inactive,inactive,inactive,inactive,inactive,inactive,inactive,inactive
CC(C)[C@H](N)C(=O)OCCOCn1cnc2c(=O)[nH]c(N)nc21,inactive,inactive,inactive,inactive,inactive,inactive,inactive,inactive,inactive,inactive
Cc1cc2cc3c(C)cc(=O)oc3c(C)c2o1,inactive,inactive,inactive,inactive,inactive,inactive,inactive,inactive,inactive,inactive
C[Se]CCC(N)C(=O)O (stereo not given),inactive,inactive,inactive,inactive,inactive,,inactive,inactive,inactive,inactive
Cn1c(NCCN(CCO)CCCc2ccc([N+](=O)[O-])cc2)cc(=O)n(C)c1=O,inactive,inactive,inactive,inactive,inactive,inactive,inactive,inactive,inactive,inactive
Nc1ccc(S(N)(=O)=O)cc1,inactive,inactive,inactive,inactive,inactive,inactive,inactive,inactive,inactive,inactive
COC(=O)[C@H](Cc1ccccc1)NC(=O)[C@@H](N)CC(=O)O (H-Asp-Phe-OMe),inactive,inactive,inactive,inactive,inactive,inactive,inactive,inactive,inactive,inactive
Nc1cccc2c1CN(C1CCC(=O)NC1=O)C2=O (stereo not given),inactive,inactive,inactive,inactive,inactive,inactive,inactive,inactive,inactive,inactive
CCCCN(CCCC)CCC(O)c1cc2c(Cl)cc(Cl)cc2c2cc(C(F)(F)F)ccc12 (stereo not given),90.7 nM (active),51 nM (active),16.1 nM (active),8.9 nM (active),28.7 nM (active),18.1 nM (active),36.1 nM (active),51 nM (active),28.7 nM (active),51 nM (active)
Cc1ncc([N+](=O)[O-])n1CC(C)O (stereo not given),inactive,inactive,inactive,inactive,inactive,,inactive,inactive,inactive,inactive
Nc1ccn([C@@H]2O[C@H](CO)[C@@H](O)C2O)c(=O)n1 (stereo not given in full),inactive,inactive,inactive,inactive,inactive,inactive,inactive,inactive,inactive,inactive
